What all share (assay): NCI-60 one-dose screen, 48 h (100 = growth as untreated, 0 = no growth, -100 = all killed)
Conditions in all cases: 10 µM unless noted

In test [1] the test system is NCI-H23 lung.
Test [2] concerns NCI-H226 lung.
Test [3] deals with NCI-H322M lung.
Test [4] has as its system HOP-62 NSCLC.
In test [5] the test system is NCI-H460 lung.
The subject of test [6] is HOP-92 NSCLC.
In test [7] the test system is NCI-H522 lung.
For test [8], the system named is A549/ATCC NSCLC.
For test [9], the system named is 786-0 renal.
In test [10] the test system is COLO 205 colon.
Test [11] deals with DU-145 prostate.
The test system of test [12] is MALME-3M melanoma.
Test [13] deals with MDA-MB-231 breast.
The test system of test [14] is RXF 393 renal.
In test [15] the test system is SF-268 CNS.
For test [16], the system named is SF-295 CNS.
For test [17], the system named is SF-539 CNS.
In test [18] the test system is UACC-257 melanoma.
Test [19] concerns M14 melanoma.
For test [20], the system named is K-562 leukemia.

Compounds without any hit were thinned out: in the full panel of roughly 83,000, 20% have a hit.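 Compound tested at a single concentration for 48 hours in 96-well plates; a percent growth value below 10 was scored as active.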 Values without a mark were called inactive. Activity calls are given as the source filed them.

For the compound `Cc1cccc2ccccc12`, the growth in [1] is 104%; in test [2], 97%; in test [3], 103%; in test [4] it was 102%; in test [5], 104%; in [6], 100%. For the same compound, the growth is 97.3% in test [7]; 96.9% in test [8]; 97.9% in [9]; 117% in test [10]; 114% in test [11]; 103% in [12]. The growth in [13] was 101%; in test [14], 111%; in [15] it was 102%; in [16], 97.4%; in test [17] it was 89.8%; in test [18] it was 101%. Further, the growth in test [19] was 97.7%.

Take `O=C(OCc1ccccc1)n1nnc2ccccc21`: the growth is 115% in test [1]; 108% in test [2]; 105% in test [3]; 110% in test [4]; 109% in [5]; 116% in test [6]. The growth is 100% in [7]; 102% in [8]; 98.7% in test [9]; 111% in test [10]; 112% in test [11]; 107% in [20]. In addition, the growth in [13] is 96.6%; in test [14], 113%; in test [15] it was 104%; in test [16], 99.2%; in test [17], 105%; in [18], 97.2%. Also, the growth in test [19] is 98.7%.

With `Cc1ccc(C(C)C)c(OCC(=O)O)c1`, the growth in test [1] was 107%; in test [2], 105%; in test [3] it was 107%; in test [4] it was 101%; in [5] it was 107%; in test [6], 98%. Besides, the growth in test [7] was 111%; in test [8] it was 90.8%; in test [9], 102%; in test [10], 107%; in [11], 121%; in test [20] it was 108%. The growth in test [13] was 107%; in test [14] it was 114%; in test [15] it was 97.5%; in test [16], 101%; in test [17], 103%; in test [18], 88.3%. The growth in [19] was 108%.

Regarding `C=C1C(=O)C2CCN1CC2`, the growth was 102% in [1]; 101% in test [2]; 99.5% in [3]; 101% in [4]; 104% in test [5]; 104% in test [6]. Moreover, the growth in test [7] was -53.8% (active); in test [8], 97%; in test [9], 96.2%; in test [10] it was 102%; in test [11], 103%; in test [20] it was 57.3%. In addition, the growth is 125% in test [13]; 89.6% in test [14]; 102% in test [15]; 96.1% in test [16]; 102% in test [17]; 108% in test [18]. For the same compound, the growth in [19] is 92.3%.

As for `O=S(Cc1ccccc1)/C(=C/NC(=S)Nc1ccccc1)c1ccccc1` (configuration not stated), the growth in test [1] was 89.3%; in test [2] it was 101%; in test [3], 99.7%; in test [4], 94.9%; in [5], 107%; in test [6] it was 101%. Besides, the growth in test [7] was 77%; in test [8] it was 95.9%; in [9] it was 110%; in test [10], 101%; in test [11], 104%; in test [20], 106%. In addition, the growth in [13] was 108%; in test [14], 116%; in test [15], 99.2%; in test [16], 114%; in test [17], 99.7%; in test [18], 98%. In addition, the growth in test [19] was 98.5%.

In the case of `O=c1nc(Nc2cccc(Cl)c2)oc2cc(Cl)oc(=O)c12`, the growth in [1] was 64.5%; in [2], 94.9%; in [3], 108%; in test [4], 81.5%; in test [5], 98.8%; in test [6] it was 47.2%. The growth was 26.2% in test [7]; 101% in [8]; 85.2% in test [9]; 80.1% in test [10]; 113% in test [11]; 81.6% in test [20]. In addition, the growth in [13] was 50.9%; in [14], 42.5%; in test [15], 66.9%; in test [17], 79.8%; in [18] it was 87%; in test [19] it was 66.2%.

As to `C1=NCCc2ccccc21`, the growth in [1] is 93.8%; in [2], 85.8%; in test [3], 105%; in [4], 89.4%; in test [5] it was 103%; in test [6], 92.1%. Besides, the growth in [7] was 114%; in test [8], 98.5%; in test [9], 103%; in test [10] it was 101%; in [11], 111%; in [20], 107%. Further, the growth in test [13] was 99%; in [14] it was 104%; in [15] it was 95%; in test [16] it was 100%; in test [17], 96.5%; in test [18], 94.8%. Besides, in test [19], the growth was 94.2%.

Regarding `Cc1ccc(NCN2C(=O)c3ccccc3C2=O)c(C)n1`, the growth was 112% in test [1]; 103% in [2]; 103% in test [3]; 110% in test [4]; 111% in [5]; 102% in test [6]. Besides, the growth in test [7] is 112%; in test [8], 107%; in test [9], 95.8%; in test [10] it was 112%; in [11], 107%; in [20] it was 108%. For the same compound, the growth was 115% in test [13]; 114% in [14]; 105% in [15]; 106% in test [16]; 116% in [17]; 105% in test [18]. The growth in [19] was 97.6%.

As for `Cc1cc(CC(=O)NCCO)n(CCO)c(=O)c1`, the growth was 101% in test [1]; 105% in [2]; 103% in test [3]; 91% in test [4]; 103% in test [5]; 115% in test [6]. Besides, the growth in test [7] was 93.8%; in test [8], 94.1%; in [9], 108%; in test [10] it was 104%; in test [11], 110%; in test [12], 115%. Further, the growth in test [13] was 109%; in test [14], 110%; in [15] it was 101%; in [16], 104%; in test [17] it was 107%; in test [18], 93%. The growth in test [19] is 103%.

As for `CC(=O)NCNC(C)=O`, the growth was 113% in test [1]; 99.8% in test [2]; 110% in test [3]; 108% in test [4]; 113% in test [5]; 150% in test [6]. Also, the growth was 119% in test [7]; 96.7% in test [8]; 109% in test [9]; 118% in test [10]; 118% in test [11]; 112% in [20]. The growth in test [13] is 118%; in test [14], 108%; in test [15], 110%; in [17], 91.3%; in [18], 95.4%; in test [19] it was 111%.

For the compound `S=CN1CCCCC1`, the growth in [1] is 105%; in test [2] it was 98.1%; in [3], 102%; in [4], 108%; in test [5] it was 109%; in test [6], 103%. Moreover, the growth was 109% in [7]; 91.8% in test [8]; 102% in test [9]; 121% in [10]; 106% in [11]; 101% in [20]. Also, the growth in test [13] is 108%; in test [14], 102%; in [15], 96.7%; in test [16] it was 96%; in test [17] it was 97.4%; in [18], 91.8%. For the same compound, in test [19], the growth is 106%.

`CC(C)(C)[Si](C)(C)OCC1OC(n2cnc3c(N)ncnc32)CC1OS(C)(=O)=O` (configuration not stated): the growth is 106% in test [1]; 101% in test [2]; 109% in test [3]; 104% in [4]; 105% in [5]; 98.5% in test [6]. Further, the growth in [7] was 99%; in test [8], 99.4%; in test [9], 103%; in [10], 110%; in [11], 105%; in test [20] it was 105%. Moreover, the growth in [13] is 102%; in test [14], 102%; in test [15], 97.9%; in test [16] it was 110%; in [17] it was 108%; in test [18], 94.7%. Also, in test [19], the growth was 104%.

Turning to `CC(=O)c1cccc(O)c1`, the growth in test [1] is 96.6%; in [2], 103%; in test [3] it was 106%; in test [4] it was 93%; in [5] it was 105%; in [6], 103%. For the same compound, the growth in [7] was 88.9%; in test [8] it was 98.9%; in test [9], 96%; in [10] it was 110%; in test [11] it was 105%; in test [20] it was 103%. For the same compound, the growth in test [13] was 104%; in test [14], 112%; in test [15], 97.1%; in test [16], 101%; in test [17] it was 98%; in test [18], 99.3%. Moreover, the growth in test [19] was 99.6%.

With `Cc1c(Cl)cccc1N=C=S`, the growth is 85% in test [1]; 101% in [2]; 95.4% in test [3]; 88.5% in test [4]; 101% in test [5]; 69.6% in test [6]. The growth in test [7] was 86.8%; in test [8] it was 90.4%; in test [9] it was 101%; in test [10], 117%; in test [11], 112%; in [12], 99%. For the same compound, the growth was 130% in [13]; 91.9% in test [14]; 107% in [15]; 93.9% in test [16]; 90.2% in test [17]; 92.7% in test [18]. For the same compound, the growth in [19] was 90.6%.

Consider `NNC(=O)CCCCl`, for which the growth in test [1] is 97.7%; in test [2] it was 98.7%; in test [3], 107%; in test [4], 107%; in test [5] it was 111%; in test [6] it was 137%. Moreover, the growth was 104% in [7]; 100% in test [8]; 108% in test [9]; 118% in test [10]; 108% in test [11]; 105% in [20]. The growth in test [13] is 104%; in test [14], 96.6%; in [15], 102%; in test [16], 102%; in test [17] it was 106%; in test [18], 105%. Also, the growth in test [19] is 100%.

`CCOC(=N)CC(=O)Nc1cccc(C)c1Cl`: the growth in test [1] is 100%; in test [2], 84.5%; in test [3], 99.6%; in test [4] it was 102%; in test [5] it was 105%; in test [6] it was 89.1%. Besides, the growth in test [7] was 110%; in [8] it was 106%; in [9] it was 106%; in test [10], 100%; in test [11], 107%; in test [20] it was 122%. Besides, the growth in [13] is 89.5%; in test [14] it was 97.5%; in test [15], 101%; in [16], 97.2%; in test [17] it was 99.6%; in test [18], 103%. Further, in [19], the growth was 94.9%.

These data come from PubChem BioAssay (NCI).
